Results published in PubChem BioAssay AID588345 (Broad Institute, 2011).
The whole screen tested about 1,300 compounds, of which about 850 (65%) were called active. Not shown: some 1% with an inconclusive outcome. The rule behind the calls is not given here. So high a share suggests a set chosen from earlier hits. The list is a sample of the results. Potency and affinity values are given separately.

biological target: Dual specificity tyrosine-phosphorylation-regulated kinase 1A (Rattus norvegicus) (UniProt Q63470); test: rat Dyrk1A kinase inhibitors, dose response, biochemical, cherry-pick, plate reader, 2124-01 (AID 588345); settings: Dyrk1A kinase biochemical assay; series mostly up to 12 µM

outcome, inactive:
CCOC(=O)Cn1c(-c2cccnc2Cl)nc2ccccc21, O=C(CN1CCOCC1)Nc1nc2ccc([N+](=O)[O-])cc2s1, CC1CCc2nc(NC(=O)c3ccc(N4C(=O)CCC4=O)cc3)sc2C1 (stereo not drawn), CC1CCc2nc(NC(=O)CN3CCN(Cc4ccc5c(c4)OCO5)CC3)sc2C1 (stereo not drawn), Cc1noc(C)c1-c1ccc2ncnc(NC(C)c3ccco3)c2c1 (stereo not drawn), O=C(Nc1cccc(Cl)c1)ON=C1c2ccccc2-c2ccccc21, CCC(=O)Nc1c(C#N)c2nc3ccccc3nc2n1-c1ccccc1C, Cc1ccc(NC(=S)Nc2ccc3cn[nH]c3c2)cc1, COc1ccc2c(c1)C(=O)N1[C@H]3c4cc(C)ccc4OC[C@@H]3[C@H](c3ccccc3)[C@]1(C)C(=O)N2, Cc1c(C(=O)O)sc2nc(-c3cccs3)cc(C(F)(F)F)c12, O=C1CCCC2=C1Sc1ccc(Cl)cc1N2, O=C1c2ccccc2S(=O)(=O)N1Cc1nnc(-c2ccccc2Br)o1, CC(C)=CCc1cc(-c2oc3cc(O)cc(O)c3c(=O)c2O)ccc1O, O=C(Nc1ncc2c(n1)-c1ccccc1CC2)c1ccc(Cl)cc1, CCOCCCNC(=O)C(NC(=O)c1ccc(=O)[nH]c1)c1ccc(Cl)cc1 (stereo not drawn), Cc1cccc(C(C)n2nnc3ccccc32)c1O (stereo not drawn), O=c1oc(-c2ccc(O)c(O)c2)cc2cc(O)cc(O)c12, O=c1cc(-c2ccc(O)cc2)oc2c(O)c(O)c(O)c(O)c12, CN(C)CCCOC(=O)COc1ccc(Br)cc1, CCn1c(NC(=O)c2ccccc2)c(-c2cccs2)c(=O)c2ccccc21, CCN(CC)C(=O)Oc1ccc2c(c1)O/C(=C\c1ccco1)C2=O, O=c1cc(-c2ccco2)oc2c1ccc1ccccc12, COc1cc(/C=C2\SC(N)=NC2=O)ccc1O, OC(c1cc(C(F)(F)F)nc2c(Cl)cc(Cl)cc12)C1CCCCN1 (stereo not drawn), O=C(O)c1cccc2c1/C(=N/O)c1ccccc1-2, CCn1c2ccccc2c2nc3cc(C(=O)O)ccc3nc21, S=C(Nc1cccnc1)Nc1cccc2cnccc12, COc1ccc(NC(=S)N(CCc2c(C)[nH]c3ccccc23)Cc2cccnc2)cc1, Cc1cc2nncn2c2ccccc12, COc1ccc(NC(=O)N(C)C[C@H]2Oc3c(NS(=O)(=O)c4cccs4)cccc3C(=O)N([C@@H](C)CO)C[C@@H]2C)cc1, C[C@@H]1C=C(C(=O)NCc2nc3ccccc3[nH]2)O[C@H](OCCCCO)C1, O=C1CN(C(=O)C2CCC(=O)N(CCc3ccc(Cl)cc3)C2)CCN1 (stereo not drawn), COc1ccc2nc(C)c3c(c2c1)OC(C(C)(Cl)Br)C3 (stereo not drawn), COc1ccc2oc(N)c(C=O)c(=O)c2c1, c1cnc2ncc3sccc3c2c1, O=c1c(O)c(-c2cc(O)c(O)c(O)c2)oc2cc(O)cc(O)c12, O=c1c(O)c(-c2ccccc2)oc2cc(O)cc(O)c12, Cc1cccc(CNc2ncnc3ccc(-c4ccc5c(c4)OCO5)cc23)c1, O=C(CN1CCOCC1)Nc1nc2ccc(F)cc2s1, NC(=O)c1cc2ccc(O)cc2oc1=Nc1ccccc1, COc1ccc(OC)c(N=c2oc3cc(O)ccc3cc2C(N)=O)c1, COc1ccc2nc(-n3c(O)c(C4=c5ccccc5=NC4=O)[nH]c3=S)sc2c1, CC(=O)c1nc2ccccc2n1S(=O)(=O)c1ccc(Cl)cc1, COc1cccc(C(=O)Nc2ccc(F)c(F)c2F)c1, O=C(Nc1cccnc1)c1scc2c1OCCO2, Cc1cc(C(=O)CSc2nn(-c3ccccc3)c(=S)s2)c(C)n1Cc1ccco1, Cc1cc([N+](=O)[O-])nn1Cc1ccccc1F, CN(C)CCNC(=O)c1cc2c(=O)n(C)c3ccccc3c2n1C, CC1CCC(NC(=O)c2cc(S(=O)(=O)N3CCCCC3)c[nH]2)CC1 (stereo not drawn), CN1CCN(CCNC(=O)c2cc3c(=O)n(C)c4ccccc4c3n2C)CC1, O=c1cc[nH]c2c1ccc1cccnc12, COc1ccc2[nH]c(C)c(CCN(Cc3cccs3)C(=S)Nc3ccccc3OC)c2c1, CN1CCc2c(sc3nc(NN)n(-c4ccc(Cl)cc4)c(=O)c23)C1, O=C(N/N=C/c1ccccn1)c1cc(-c2ccccc2Cl)n[nH]1, CN(C)CCNC(=O)c1cc2c(s1)-c1ccccc1OC2, O=C(COc1ccccc1)Nc1cccc(-c2nn[nH]n2)c1, O=C(Nc1cccc(-c2cn3cccnc3n2)c1)c1ccc(Br)o1, COc1cc(C(C)=O)ccc1Oc1ncnc2c1cnn2-c1ccccc1, c1ccc2c(c1)Nc1ccncc1S2, COc1ccc(-c2csc3ncnc(Sc4nnnn4C)c23)cc1, Cc1ccc2oc(=O)c3cnn(CC(=O)NC4CCCCC4C)c3c2c1 (stereo not drawn), N=C1S/C(=C\c2ccc(O)cc2)C(=O)N1c1ccc(F)cc1, Cn1c(=O)c2c(nc(NCc3ccco3)n2CC(O)COc2ccccc2)n(C)c1=O (stereo not drawn), O=C(Nc1nc2ccccc2s1)c1ccc(OCC2CCCO2)cc1 (stereo not drawn), O=C(NC(Nc1nc2ccc([N+](=O)[O-])cc2s1)(C(F)(F)F)C(F)(F)F)c1ccccc1, C=CCn1c(SCC(=O)Nc2nc3ccccc3s2)nc(O)c(CC)c1=O, CC(C)NS(=O)(=O)c1ccc(OCC(=O)N(C)Cc2ccccc2)cc1, COc1ccc(NC(=O)N(C)C[C@H]2Oc3ccc(NC(=O)CCN4CCOCC4)cc3C(=O)N([C@H](C)CO)C[C@@H]2C)cc1, CC[C@@](C)(NS(=O)(=O)OCC(Cl)(Cl)Cl)c1ccccc1, O=C1C2C(c3ccccc3)CC=CC2[C@H](c2ccoc2)N1Cc1ccccc1 (stereo partly drawn), CCN1CCN(c2nc(Nc3cccc(C)c3)nc(N)c2[N+](=O)[O-])CC1, Nc1nc(NCCCN2CCOCC2)nc(Nc2ccccc2)c1[N+](=O)[O-], O=C(c1ccc(Cl)c(Cl)c1)N1CCC(=O)N(C(COCc2cccc(C(F)(F)F)c2)Cc2ccccc2)CC1 (stereo not drawn), O=c1c2ccccc2nnn1CSc1nnc(-c2ccc3c(c2)OCO3)o1, O=C(O)c1ccc(-n2cc(-c3cc4ccccc4oc3=O)[nH]c2=S)cc1, COc1cccc(/C=C2\Oc3ccc(O)cc3C2=O)c1O, Oc1ccc(-c2[nH]ncc2-c2nc3ccccc3s2)c(O)c1, CNc1nc2c(N)ncnc2n1[C@H]1O[C@@H](CO)[C@H](O)[C@@H]1O, Nc1nc(SCc2ccc([N+](=O)[O-])cc2)c2ncn(C3OC(CO)C(O)C3O)c2n1 (stereo not drawn), CCC1COCCS(=O)(=O)N1Cc1ccccc1 (stereo not drawn), Oc1ccc2c(ccc3[nH]cnc32)c1, COC(=O)NNC(=O)COc1ccc(Cl)cc1, NNc1nccc(Nc2ccccc2C(=O)O)n1, COc1nc(C)ccc1-c1noc(-c2ccccn2)n1, O=C(Cn1cc(COc2ccccc2C(F)(F)F)nn1)c1ccc(O)cc1, Fc1ccccc1/C=N/Nc1ncnc2nc[nH]c12, Cc1ccsc1/C=N/Nc1ncnc2nc[nH]c12, CCCCNC(=S)Nc1ccc2cn[nH]c2c1, O=c1c2c(O)cc(O)cc2oc2c(O)ccc(O[C@H]3O[C@@H](CO)[C@H](O)[C@@H](O)[C@@H]3O)c12, O=C1C=CC(O)(c2cc(=O)c3c(O)cc(O)cc3o2)C=C1, CS(=O)(=O)Nc1ccc(-c2ccc(/C=C3\SC(N)=NC3=O)o2)cc1, COc1ccc2c(Cl)c(C(N)=O)sc2c1, CSc1nc(SCC(=O)NCc2ccco2)c2c3c(sc2n1)CN(C)CC3, CC(C)Oc1ccc(C(CC(=O)NCc2ccco2)c2ccccc2)cc1 (stereo not drawn), COc1ccc2c(c1)[nH]c1c(Cl)ncnc12, CCOC(=O)c1ccc(NC(=S)Nc2ccc(Br)cc2N)cc1, COc1ccc(-n2ccc(-c3nn(-c4cccc(C(F)(F)F)c4)ccc3=O)n2)cc1, Cc1ccc(/C=c2\sc3n(c2=O)CN(c2ccc(Br)cc2)CN=3)o1, O=C(O)c1ccc2c(c1)S(=O)(=O)c1cc(Cl)ccc1C2=O, CCCCn1c(NCCO)nc2ccccc21, Clc1ccc2[nH]c3c(c2c1)CCc1cn[nH]c1-3, Cc1ccccc1/C=N/Nc1ncnc2nc[nH]c12, CC(=O)c1ccc(NC(=S)Nc2ccc3cn[nH]c3c2)cc1, COc1ccc(N=Nc2c(C)n[nH]c2C)cc1, N#CCC(N)=C(C#N)C#N, CC1OC(OCC2OC(Oc3c(-c4ccc(O)cc4)oc4cc(O)cc(O)c4c3=O)C(O)C(O)C2O)C(O)C(O)C1O (stereo not drawn), CCCCn1c(N2CCC(Cc3ccccc3)CC2)nc2c1c(=O)[nH]c(=O)n2C, COc1ccc(-c2ccc(=O)n(Cc3cccc([N+](=O)[O-])c3)n2)cc1, Cc1cccc(OCC(=O)Nc2nc3ccc([N+](=O)[O-])cc3s2)c1, CC1(C)Nc2ccc(O)cc2-c2c1ssc2=S, CCC(C)CCN1C(Nc2ccccc2)=NC[C@@H]1Cc1ccccc1 (stereo partly drawn), COc1ccc(N2C(=O)C3CCCN3C2c2cc(OC)c(OC)c(OC)c2)cc1 (stereo not drawn), CCOC(=O)C1CCCN(c2c(NCCCN3CCCC(C)C3)c(=O)c2=O)C1 (stereo not drawn)
